Experimental data reported in PubChem BioAssay AID2796 (The Scripps Research Institute Molecular Screening Center, 2010).
About 8,000 (2.5%) of roughly 320,000 compounds were called active. Many of the other results were omitted from the sample, so actives are more common in it than they were. Unmarked numbers belong to inactive results. Cut-off read from the data, not from the text of the source: active = activation above about 47%; inactive = the rest.

Each compound was assayed against Aryl hydrocarbon receptor (Homo sapiens) (UniProt P35869) (assay: AHR activators, primary screen, cell-based, luminescence, luciferase reporter, human (AID 2796;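 note: 0% = vehicle wells and 100% = reference agonist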)). Details: AHR-responsive luciferase reporter cells, at 5 µM, active compounds read high.
Aryl hydrocarbon receptor (Homo sapiens), sequence (P35869 whole entry, looked up): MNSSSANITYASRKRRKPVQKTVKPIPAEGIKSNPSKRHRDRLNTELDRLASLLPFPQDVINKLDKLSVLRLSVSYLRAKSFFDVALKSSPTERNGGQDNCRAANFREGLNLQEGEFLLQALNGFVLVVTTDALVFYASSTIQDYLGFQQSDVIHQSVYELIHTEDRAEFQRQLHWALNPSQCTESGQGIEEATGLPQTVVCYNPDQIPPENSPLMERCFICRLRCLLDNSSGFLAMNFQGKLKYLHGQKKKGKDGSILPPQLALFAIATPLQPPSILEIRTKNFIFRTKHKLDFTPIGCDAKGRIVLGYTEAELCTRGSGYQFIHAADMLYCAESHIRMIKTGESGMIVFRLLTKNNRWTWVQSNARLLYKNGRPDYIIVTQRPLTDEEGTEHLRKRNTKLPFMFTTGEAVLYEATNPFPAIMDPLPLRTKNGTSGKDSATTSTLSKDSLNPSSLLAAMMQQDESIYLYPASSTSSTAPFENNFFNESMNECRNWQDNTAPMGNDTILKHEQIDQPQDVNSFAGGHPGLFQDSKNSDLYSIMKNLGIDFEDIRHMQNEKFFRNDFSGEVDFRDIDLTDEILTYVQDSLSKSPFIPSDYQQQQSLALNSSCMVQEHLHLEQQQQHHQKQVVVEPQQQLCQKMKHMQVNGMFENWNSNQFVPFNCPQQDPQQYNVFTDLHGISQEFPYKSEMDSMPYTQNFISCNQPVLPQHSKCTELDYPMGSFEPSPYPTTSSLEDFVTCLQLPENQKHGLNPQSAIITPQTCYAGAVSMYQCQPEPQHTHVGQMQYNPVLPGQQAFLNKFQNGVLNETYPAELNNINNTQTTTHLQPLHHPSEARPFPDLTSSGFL

| SMILES | activation |
| --- | --- |
| COc1c(O)cccc1-c1nnn(CCC(=O)OCC(=O)c2ccccc2)n1 | 1.67% |
| Cc1cccc(NC(=O)c2cccnc2Cl)n1 | -1.7% |
| O=S1(=O)CC(NCc2ccccc2)C(Nc2ccc(Cl)cc2)C1 (centres undefined) | 0.94% |
| CCC(C)c1ccc(NC(=O)COC(=O)C2CCCC2)cc1 (centres undefined) | -0.7% |
| CN(C)S(=O)(=O)c1ccc2oc(SCC(=O)Nc3ccccc3F)nc2c1 | 10.3% |
| CCOC(=O)C1(Cc2ccccc2C)CCCN(C(=O)c2ccc(COC)o2)C1 (centres undefined) | 20.8% |
| O=C(Cc1ccc([N+](=O)[O-])cc1)N/N=C/c1ccco1 | 1.25% |
| O=C(Nc1ccc2ccccc2c1)Nc1ccc2snnc2c1 | 7.08% |
| CC(C)CC(=O)NC(=S)Nc1ccc(F)cc1F | -1.68% |
| N#Cc1ccccc1NC(=O)c1ccc2c(c1)OCO2 | 32.1% |
| O=C1NC(c2ccccc2)CCC1(Cl)Cl (centres undefined) | 0.32% |
| O=C(c1cc(C(=O)N2CCN(c3ccc(F)cc3)CC2)cc([N+](=O)[O-])c1)N1CCN(c2ccc(F)cc2)CC1 | 3.86% |
| Cn1c(C(=O)NCCCN2CCN(c3cccc(Cl)c3)CC2)cc2c(=O)n(C)c3ccccc3c21 | 7.28% |
| COc1ccc(Cl)cc1NC(=O)CN(C)C(=O)CCCc1c[nH]c2ccccc12 | 51.8% (active) |
| Cn1c(=NC(=O)C2CC2)sc2cc(F)cc(F)c21 | 69.9% (active) |
| Cc1cccc(NC(=O)/C=C/c2ccc3c(c2)OCO3)n1 | -3.06% |
| C[C@@H]1CN([C@H](C)CO)C(=O)c2cc(NC(=O)NC3CCCCC3)ccc2O[C@H]1CN(C)S(C)(=O)=O | -0.98% |
| CCN1C(=O)C(C(=O)NC(C)c2ccccc2)C2CC1(C)Oc1ccccc12 (centres undefined) | 2.9% |
| COc1ccccc1C(=O)Nc1ccc(NC(=O)c2ccco2)c(C)c1 | 40.4% |
| FC(F)(F)c1ccc2c3n(nc2c1)CCN=C3c1ccc(Cl)cc1 | 73.6% (active) |
| O=C(Nc1ccc2c(c1)OCO2)c1sc2cc(Cl)ccc2c1Cl | 33.1% |
| COc1cc(OC)cc(-c2nc3ccccc3c(=O)n2NC(=O)c2cccnc2Cl)c1 | 4.93% |
| O=C(CN1C(=O)NC2(CCCCCC2)C1=O)Nc1ccc([N+](=O)[O-])cc1 | -2.64% |
| Fc1ccc2cnc(-c3ccccc3)cc2c1 | 31.9% |

| SMILES | activation |
| --- | --- |
| COC(CNC(=O)c1ccc2c(c1)ncn2-c1cc(C)cc(C)c1)OC | 1.33% |
| CC(NC(=O)COc1ccc(-c2ccccc2)cc1)C1CCCO1 (centres undefined) | 19.8% |
| Cc1ccc(CN(CC(=O)NC2CCCCC2)C(=O)c2csnn2)cc1 | -0.48% |
| O=C(Nc1ccc(-c2csc(Nc3cccc(C(F)(F)F)c3)n2)cc1)c1cccc(C(F)(F)F)c1 | 114% (active) |
| CCOC(=O)N1CCN(C(=O)CSc2nc(C)nc3c2c(=O)n(C)c(=O)n3C)CC1 | -2.19% |
| COC(=O)c1ccc(C(NC(=O)OCc2ccccc2)/C(C)=C/[C@@H](C)C(=O)NCc2ccc(OC)c(OC)c2)cc1 (some centres undefined) | 6.4% |
| Cc1ccccc1Nc1nnc(SCC(=O)c2cc3ccccc3o2)s1 | 26.2% |
| CC1=NN(C(=O)CCc2ccccc2O)C(O)(C(F)(F)F)C1 (centres undefined) | -1.07% |
| Cc1cc(C(=O)NNS(=O)(=O)c2ccccc2C(F)(F)F)nn1C(C)(C)C | 33.2% |
| N#CC1(C#N)C(C(=O)C23CC4CC(CC(C4)C2)C3)C12CCOCC2 (centres undefined) | -2.81% |
| COc1cccc(NC(=O)Nc2nnc(N3CCCCC3C)s2)c1 (centres undefined) | 62.3% (active) |
| Cc1cnc(C(=O)OCc2c(C)cc(C(C)(C)C)cc2C)cn1 | 3.96% |
| Cc1csc(=O)n1CC(=O)Nc1ccc(S(C)(=O)=O)cc1 | -1.77% |
| Nc1nc(C23CC4CC(CC(C4)C2)C3)cs1 | -0.51% |
| Cc1cccc(NC(=S)NCc2ccc3[nH]c4c(c3c2)CCCC4)c1 | 68% (active) |
| Cc1ccc2nc(-c3ccccn3)cc(C(=O)Nc3ccc4c(c3)OCO4)c2c1 | 47.8% (active) |
| CC(C)CNC(=S)Nc1ccc(F)cc1 | -0.24% |
| CCOC(=O)c1c(S(=O)(=O)Nc2cccc(Cl)c2)c(C)n(C)c1C | 21.5% |
| Cc1ccc(C(=O)NCC(=O)OCc2nnc(-c3ccccc3)o2)cc1 | 1.68% |
| Cn1c(=O)c2cn(-c3cccc4ccccc34)cc2n(C)c1=O | 18.1% |
| CCC(C)NCC(=O)Nc1ccc([N+](=O)[O-])cc1C(=O)Nc1ccccc1F (centres undefined) | 104% (active) |
| CC(C)CNS(=O)(=O)c1ccc(C(=O)Nc2ccc3c(c2)OCO3)cc1 | 9.22% |
| COc1ccc(Nc2nc(-c3ccccc3)cs2)cc1 | 91.8% (active) |
| CN(C)c1ccnc2sc(C(=O)c3ccccc3)c(N)c12 | 15.9% |

| SMILES | activation |
| --- | --- |
| C=CCOc1c(Br)cc(/C=N\n2nnnc2N)cc1OC | 115% (active) |
| Cc1ccc(-n2c(SCC(=O)NCCC3=CCCCC3)nc3n[nH]c(C)c3c2=N)cc1Cl | 24.8% |
| COc1ccc(OCC(=O)Nc2cc(C)c(Cl)cc2OC)c([N+](=O)[O-])c1 | 3.52% |
| O=C(CN1CCN(c2ccc(Cl)cc2)CC1)NCc1cccs1 | -1.24% |
| CN(C)c1nc(Nc2ccc(Cl)c(Cl)c2)nc(N(C)C)n1 | 130% (active) |
| CCC1(C)Cc2c(sc3nc(SC)[nH]c(=O)c23)CO1 (centres undefined) | -2.64% |
| Brc1ccc(-c2csc(N/N=C/c3ccc4c(c3)OCO4)n2)cc1 | 58% (active) |
| COC(=O)c1c(NC(=O)CN2C(=O)NC(CCc3ccccc3)C2=O)sc2c1CCCCC2 (centres undefined) | 6.43% |
| CCCCc1ccc(NS(=O)(=O)c2cccc(C(=O)N3CCCN(C)CC3)c2)cc1 | -1.46% |
| O=C(Nc1ccc(S(=O)(=O)Nc2ccccn2)cc1)c1ccccc1 | -0.84% |
| Cc1ccc(/C=N/NC(=O)Cn2nc(C)c(Br)c2C)o1 | 2.15% |
| COC(=O)C(C)C1Sc2ccccc2NC1=O (centres undefined) | -0.86% |
| O=C(Nc1ccc2c(c1)CCC2)c1ccc(Br)s1 | 12% |
| Cc1cc2oc(C(=O)Nc3c(C)n(C)n(-c4ccccc4)c3=O)c(C)c2cc1Cl | 81% (active) |
| CCN(CC(=O)Nc1c(F)cccc1F)C(=O)C1CCC1 | -0.62% |
| COc1ccc(OC)c(-c2csc(NC(=O)C3=NNC(=O)CC3)n2)c1 | 12.8% |
| N#C/C(=C(/O)COc1cccc2ccccc12)c1nc2ccccc2[nH]1 | 93.7% (active) |
| CC(C)CCNC(=O)C(C)N(C(=O)Cn1nnc(-c2ccc(F)cc2)n1)C1CCCC1 (centres undefined) | -2.15% |
| COc1ccc(-c2csc(NC(=O)COC(=O)Cc3ccc(Cl)cc3Cl)n2)cc1 | 34.2% |
| COCCCNc1nc2c(-c3cccc(C)c3)nnn2c2ccc(Cl)cc12 | 69.9% (active) |
| COc1cccc2sc(NNC(=O)c3nc4ccccc4s3)nc12 | 86.3% (active) |
| COc1ccc(NC(=O)C2=C(C)NC(=O)NC2c2ccccc2[N+](=O)[O-])cc1 (centres undefined) | 2.47% |
| CCC(=O)Nc1nc(C)c(C(=O)Nc2cccc(Cl)c2)s1 | 7.61% |
| O=C(Nc1nnc(C2CC2)s1)c1ccccn1 | -1.71% |

| SMILES | activation |
| --- | --- |
| COc1cc(OC)cc(C(=O)NCC(=O)N2CCCCCCC2)c1 | 17.3% |
| CCN1CCN(C(=O)c2cc3cc4ccc(OC)cc4nc3s2)CC1 | 2.17% |
| CC(=O)Nc1nc2ccccc2n1Cc1ccc(C)cc1 | 1.47% |
| c1cnc(N2CCN(c3ccc4ccccc4n3)CC2)nc1 | 120% (active) |
| O=C(Nc1ccccc1Cl)N1CCN(c2ccc3nncn3n2)CC1 | -1.87% |
| O=C1c2cccc3cccc(c23)C(=O)N1c1cccc(O)c1 | -1.76% |
| O=C(CC1Nc2ccccc2NC1=O)Nc1ccccc1NC(=O)CC1Nc2ccccc2NC1=O (centres undefined) | 47.5% (active) |
| COc1ccc(S(=O)(=O)NC(C)C(=O)NCc2ccncc2)cc1Cl (centres undefined) | -0.4% |
| CCCn1c(=O)c(C(=O)Nc2cc(C)ccn2)c(O)c2ccccc21 | 7.05% |
| COc1ccc(CC(=O)OC(C)C(=O)Nc2ccc(S(N)(=O)=O)cc2)cc1 (centres undefined) | 0.17% |
| CCNC(=O)N(CC)C[C@H]1N[C@@](CC)(C(=O)OC)[C@H]2C(=O)N(Cc3ccccc3)C(=O)[C@@H]12 | -0.15% |
| CNC(=O)Nc1cc(C(C)(C)C)no1 | 1.28% |
| Cc1nc(Cl)c2oc3ccccc3c2n1 | 4.72% |
| Cc1ccc(CN(Cc2cccnc2)C(=S)Nc2cc(Cl)ccc2C)cc1 | 2.1% |
| Cn1c(=O)n(C)c2cc(/C=N/NC(=O)c3cccc(Br)c3)ccc21 | 31.6% |
| O=C(Nc1ncc2c(n1)-c1ccccc1OC2)c1ccc(Cl)cc1 | 37% |
| CC(=O)c1ccc(S(=O)(=O)N2CCN(c3nc4c(C)c(C)ccc4cc3C#N)CC2)cc1 | -2.8% |
| COc1cccc(NC(=O)CSc2nnc(-c3cccnc3)o2)c1 | 29.8% |
| CC(=O)C1=C(O)C(=O)N(c2cccnc2)C1c1ccc([N+](=O)[O-])cc1 (centres undefined) | -2.61% |
| Cc1ccccc1N1CCN(C2CCCN(C(=O)c3cn4c(C)cccc4n3)C2)CC1 (centres undefined) | 1.46% |
| COc1ccc(C(=O)NCC2CCCCC2)cc1S(=O)(=O)N1CCCC1 | 0.47% |
| COC(=O)CN1C(=O)C(O)=C(C(C)=O)C1c1ccc([N+](=O)[O-])cc1 (centres undefined) | 0.71% |
